# From the OligoGym collection
# Target: FAM117A
# Experiment: pooled miR-30 sensor sort-seq; sequence = guide strand
# Details: shRNA
# Further: reference of the scale not given here.
row,Sequence,sensor-assay potency score (higher = more potent)
1,TACACACTGACTTTTCTGGGGC,0.0109
2,TTAACATTCTTCAATTTTGTGT,-0.138
3,AACTCGAACATTAACATTCTTC,-0.482
4,TTCTTCAAACACACGCACTTTC,-0.795
5,TTGTCATTGGTGCAGCAGGTGA,-1.77
6,TCACCTTCTAGCTCTTGCCAGG,-1.11
7,TGTAGCTATGATTAGGTCGAGG,-1.12
8,TATACAAACTTCAAACAGCTGC,-0.329
9,TTGAAATGGACTTTGTTCTTGT,1.01
10,AAATAGAGTCTCTACATCGATA,-1.34
11,TTTTCTAATCCATCCAGCCCTG,-0.672

# Target: FAM127A
# Experiment: as above
# Details: shRNA
row,Sequence,sensor-assay potency score (higher = more potent)
1,TCGCCGTCAAACGTCTCGGGAA,-1.08
2,TGTAGGAGCCCGTCTGCACGAT,-1.04
3,TATCGCCGTCAAACGTCTCGGG,-0.476
4,TTCATCTCGGCCAGAAAGCCCC,-0.891
5,TCGCTGGAGAACGTGTTCTCGT,-1.32
6,ATTGAGGAGGGGGCTCTCCTTC,-1.52
7,AAAGACTCGCTTCATCTCGGCC,-1.07
8,ATCTCGGCCAGAAAGCCCCGGT,-0.915
9,TCGGTATCGCCGTCAAACGTCT,-1.19
10,TCGGTCGGTATCGCCGTCAAAC,-1.87
11,ATCGCCGTCAAACGTCTCGGGA,-1.14

# Target: FAM134A
# Experiment: as above
# Details: shRNA
row,Sequence,sensor-assay potency score (higher = more potent)
1,TTCTTGGTCTGACTGTACCAGA,-0.779
2,TAAGAGTGTAACTACTGGCCTG,-0.0872
3,TACCAGAGAATGGATGTCGGGC,-0.337
4,TATTTTTCAAGTCAACACCTGC,-0.352
5,AACAGCAACACTCCTAGCCAGG,-1.64
6,TGAATCTGGAAGGTGAGCCAGC,-0.0919
7,TTCAAGTCAACACCTGCACAGA,-0.356
8,TACACAGACTACAGTGACCTAA,-0.201
9,AAGAGTGTAACTACTGGCCTGA,0.464
10,TTGGCTTCTGCCTTCATGCTGT,0.471
11,TTTCTTCACATCCACCACTGGG,-0.774
12,TTCTTCACATCCACCACTGGGG,-0.152

# Target: FAM151A
# Experiment: as above
# Details: shRNA
row,Sequence,sensor-assay potency score (higher = more potent)
1,TGTCATAGTAGACTTGGTGGAC,0.221
2,TAAGATGTCAGCGTTGATCCAT,0.0658
3,TTTGCCTTCCTCTGTCAGCTGC,0.237
4,TTGTGCTCCACTGTGACGGTGG,0.185
5,TTCTACATTGACGTCAGCCTCC,-0.0868
6,AAAGATGTCATAGTAGACTTGG,0.264
